# This is one part of a sample in which hits are shown more often than they occur.
# IDE exosite FP: exo-site inhibitors of human IDE, primary screen, biochemical, fluorescence anisotropy, probe displacement | z-score at 20 µM | 6.3% of 17,000 active | purified IDE, FL-6b probe fluorescence polarization; hits give low values | Insulin-degrading enzyme (Homo sapiens), P14735;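 active = z-score of -3 or lower, meaning strong loss of probe binding signal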;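 note: His-tagged human IDE residues 42-1019 made in E. coli with 30 nM FL-6b probe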
# Target sequence (P14735 42-1019 limits assumed): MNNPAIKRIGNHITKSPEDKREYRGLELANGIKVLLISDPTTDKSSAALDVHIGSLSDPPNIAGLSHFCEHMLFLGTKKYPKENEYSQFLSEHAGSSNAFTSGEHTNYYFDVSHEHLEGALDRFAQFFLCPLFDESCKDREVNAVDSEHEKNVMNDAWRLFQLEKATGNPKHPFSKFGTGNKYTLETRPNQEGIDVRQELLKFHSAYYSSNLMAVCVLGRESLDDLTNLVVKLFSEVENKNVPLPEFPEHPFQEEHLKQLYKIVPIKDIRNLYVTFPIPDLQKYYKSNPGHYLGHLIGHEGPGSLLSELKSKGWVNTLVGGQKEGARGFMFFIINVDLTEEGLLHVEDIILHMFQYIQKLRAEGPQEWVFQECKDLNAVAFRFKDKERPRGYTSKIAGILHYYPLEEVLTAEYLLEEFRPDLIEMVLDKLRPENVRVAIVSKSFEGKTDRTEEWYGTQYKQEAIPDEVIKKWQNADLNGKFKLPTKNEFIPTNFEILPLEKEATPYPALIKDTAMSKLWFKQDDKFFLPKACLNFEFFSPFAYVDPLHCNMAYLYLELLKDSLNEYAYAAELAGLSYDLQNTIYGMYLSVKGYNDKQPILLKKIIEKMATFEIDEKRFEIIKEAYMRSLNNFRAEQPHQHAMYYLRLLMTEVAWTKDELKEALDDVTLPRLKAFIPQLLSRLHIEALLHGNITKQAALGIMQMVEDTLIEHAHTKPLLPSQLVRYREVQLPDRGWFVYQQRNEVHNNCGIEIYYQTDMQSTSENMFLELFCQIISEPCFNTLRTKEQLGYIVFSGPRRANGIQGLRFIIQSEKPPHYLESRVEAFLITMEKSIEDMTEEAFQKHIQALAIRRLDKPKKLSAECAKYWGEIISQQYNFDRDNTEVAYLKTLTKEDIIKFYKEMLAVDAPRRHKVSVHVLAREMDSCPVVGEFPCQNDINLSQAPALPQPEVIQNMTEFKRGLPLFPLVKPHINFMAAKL
# An asterisk follows results filed as active.
SMILES,IDE exosite FP
COc1ccc2c3c(n(C)c2c1)[C@H](CO)N(C(=O)Nc1ccc(F)cc1)CC31CCN(C(=O)c2ccc3c(c2)OCO3)CC1,-0.32
O=C(NC[C@@H]1N[C@@H](CO)[C@@H]1c1ccccc1)c1ccccc1F,0.95
Cc1cccc(-c2ccc([C@@H]3[C@@H](CO)N4CCCCN(S(=O)(=O)c5cccc(C)c5)C[C@H]34)cc2)c1,3.6
C/C=C/c1ccc([C@@H]2[C@H](CO)N3C(=O)CN(C(=O)Nc4ccccc4F)C[C@@H]23)cc1,3.1
N#Cc1ccc(-c2ccc([C@H]3[C@@H](CO)N4C(=O)CN(C(=O)C5CCC5)C[C@@H]34)cc2)cc1,1.7
CN1C(=O)c2cc(NC(=O)c3cscn3)ccc2OC[C@@H]2O[C@@H](CC(=O)N3CCOCC3)CC[C@H]21,1.1
OC[C@@H]1[C@H](c2ccc(-c3ccc(F)cc3)cc2)[C@H]2CN(Cc3ccncc3)CCCCN12,4.3
COc1ccc(C#Cc2ccc([C@@H]3[C@H](CO)N4C(=O)CN(C(=O)c5ccncc5)C[C@@H]34)cc2)cc1,3.3
O=C(C[C@@H]1CC[C@H](NC(=O)c2cccnc2)[C@H](CO)O1)NCc1ccc(Cl)c(Cl)c1,0.46
Cc1cccc(-c2ccc([C@H]3[C@H]4CN(C(=O)NC(C)C)CCCCN4[C@H]3CO)cc2)c1,-14*
Cc1ccccc1-c1ccc([C@H]2[C@H](CO)N3CCCCN(S(=O)(=O)Cc4ccccc4)C[C@@H]23)cc1,-1.3
CCC(=O)N1CCCCN2[C@H](CO)[C@H](c3ccc(C#Cc4ccccc4F)cc3)[C@@H]2C1,-5.9*
CS(=O)(=O)Nc1ccc2c(c1)[C@@H]1C[C@@H](CC(=O)NCc3cc(F)ccc3F)O[C@@H](CO)[C@@H]1O2,-0.99
COc1ccccc1-c1ccc([C@@H]2[C@@H](CO)N3CCCCN(C(=O)NC4CCCC4)C[C@@H]23)cc1,-4.7*
COc1ccccc1-c1ccc([C@@H]2[C@@H](CO)N(C(=O)C3CCC3)[C@H]2C#N)cc1,-6.5*
COc1ccc2c3c(n(C)c2c1)[C@H](CO)N(C(=O)C1CCCC1)CC31CN(C(=O)CC2CC2)C1,-1.1
N#C[C@@H]1[C@H](c2ccc(C#Cc3ccccc3F)cc2)[C@H](CO)N1C(=O)C1CCC1,3.6
N#C[C@H]1[C@H](c2ccc(-c3ccccc3)cc2)[C@H](CO)N1C(=O)Cc1ccccc1,2.2
CCCC#Cc1ccc([C@H]2[C@H](CO)N3CCCCN(S(C)(=O)=O)C[C@@H]23)cc1,3.4
Cc1ccc(S(=O)(=O)N2C[C@@H]3N[C@H](C2)C3c2ccc(-c3ccc(C(=O)N(C)C)cc3)cc2)cc1 (some centres not stated),1.1
COc1cccc(S(=O)(=O)N2CCCCN3[C@@H](CO)[C@@H](c4ccc(-c5cncnc5)cc4)[C@@H]3C2)c1,-0.24
N#C[C@H]1[C@H](c2ccc(-c3ccccc3)cc2)[C@H](CO)N1C(=O)Cc1ccncc1,1.9
CN(C)CC(=O)N1CCCCN2[C@@H](CO)[C@@H](c3ccc(-c4ccccc4)cc3)[C@@H]2C1,-0.78
O=C(NC1CCCC1)N1CCCCN2[C@H](CO)[C@H](c3ccc(-c4ccncc4)cc3)[C@H]2C1,4.5
OC[C@@H]1[C@H](c2ccc(-c3ccccc3F)cc2)[C@@H]2CN(Cc3cccnc3)CCCCN12,-1.2
O=C(C1CCOCC1)N1CC(=O)N2[C@H](C1)[C@H](c1ccc(-c3ccccc3F)cc1)[C@@H]2CO,0.93
Cc1cccc(-c2ccc([C@H]3[C@@H](CO)N4CCCCN(C(=O)c5ccncc5)C[C@@H]34)cc2)c1,-1.7

# High-throughput results: PubChem, Broad Institute
